Screening results: PubChem, National Center for Advancing Translational Sciences (NCATS)
Only some compounds are listed: those with a hit (about 20% of all), similar ones and a draw of the others.
HCMV inh: blocks human cytomegalovirus replication; 410,000 tested, 4.5% active; HFF cells, HCMV-luciferase reporter, 72 h; hits give low values; activity change, negative = inhibition, % at 57.5 µM; in the data active = activity change below about -60%; inconclusive = no clear call, values can overlap the other calls; inactive = above about -39%; also: % is scaled to controls: 0 for no effect and ±100 for the full control effect
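HFF cells seeded 16 h at 37C, treated with compounds, infected with luciferase-reporter HCMV at MOI 1 PFU/cell; luciferase read at 72 h post infection, normalized to buffer-only and Salinomycin controls.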
Pf growth 96h: inhibits malaria parasite growth, 96 h. 320,000 tested, 6.9% active. Potency, µM (series often up to 28.7 µM), for the others: top-dose activity change, negative = inhibition, actives largely listed as inhibitors. P. falciparum luciferase reporter growth, 96 h; also: potency is read from the fitted curve at half-maximal effect; % is scaled to controls: 0 for no effect and ±100 for the full control effect
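Infected RBCs, 2% Hct / 0.05% parasitemia final; luciferase-reporter P. falciparum; cpd 96 h, 37 C, 5% CO2; luciferase detection reagent; luminescence.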
Pf growth 48h: inhibits P. falciparum growth in the first generation, 48 h | 310,000 tested, 5.9% active | P. falciparum luciferase growth in erythrocytes, 48 h | AID 504832 | Potency, µM (series often up to 28.7 µM), without a hit: at the highest dose activity change, negative = inhibition, hits mostly inhibitors; also: potency is read from the fitted curve at half-maximal effect; % is scaled to controls: 0 for no effect and ±100 for the full control effect
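A one-generation exposure of luciferase-tagged malaria parasites in RPMI 1640/Albumax erythrocyte culture, 37 C and 5% CO2. Inhibition is inferred from decreased luminescence after adding detection reagent.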
Shiga toxin inh: blocks Shiga toxin action in Vero cells. Vero cells, Shiga toxin protein synthesis inhibition reporter. inhibition, % at 38.7 µM. AID 2315. 290,000 tested, 9.2% active; in the data active = inhibition mostly above about 28%, no sharp cut-off; inactive = mostly below about 43%; also: 0% is about no effect
Cycloheximide cs: counter-screen for Shiga toxin inhibitors: cycloheximide protein synthesis inhibition; cell reporter, cycloheximide protein synthesis inhibition counterscreen; max response, %; 300,000 tested, 12% active; AID 2314; in the data active = max response mostly above about 13%, no sharp cut-off; inactive = mostly below about 14%; also: read at 38.3 µM for the half of the compounds with a filed dose; 0% is about no effect
An asterisk follows results filed as active; i = inactive; ? = inconclusive; nt = not tested or not shown; [ ] = remark or other dose. Unless noted, calls follow the shape of the dose curve; as a rule, active = well fitted inhibition curve with a large enough effect; inconclusive = small, poorly fitted or top-dose-only effect, or another doubt; inactive = no such curve, though single readings can be large or run the other way.

SMILES | HCMV inh | Pf growth 96h | Pf growth 48h | Shiga toxin inh | Cycloheximide cs
CC1=C(O)C(=O)C=C2C1=CC=C1C2(C)CCC2(C)C3CC(C)(C(=O)O)CCC3(C)CCC12C (centres undefined) | -77.5* | nt | nt | nt | nt
Cc1cc(C)c(NC(=O)CSc2nc3[nH]ncc3c(=O)[nH]2)c(C)c1 | ? | 0.0% | 6.5% | -5.9 | -1.9
C1=CC(c2cc3ccccc3o2)OC(CCc2ccccc2)C1 (centres undefined) | 20.4 | ? | 11.0% | -1.8 | 9.1
S=c1[nH]nc(-c2ccc3ccccc3n2)n1-c1ccc(Cl)cc1 | -28.2 | 0.586µM* | 6.9% | -3.0 | -0.7
Cc1ccccc1NC(=O)Cc1nc(CSc2nnc(C3CCCCC3)n2N)cs1 | -8.4 | 7.38µM* | 13.1µM* | -24.4 | -3.4
c1ccc(-c2sc3ccccc3c2-c2ccc(OCCN3CCCCC3)cc2)cc1 | -63.7* | nt | nt | nt | nt
Cc1c(C(=O)OCC(=O)N2C(C)CCCC2C)oc2ccccc12 (centres undefined) | -15.9 | 91.0% | 194.2% | 95.8* | 50.4*
O=C(Nc1ncccn1)C1c2ccccc2Oc2ccccc21 | -21.4 | 0.7% | 13.5% | -9.2 | -2.0
CCCCOc1ccc(C(=O)C(CN2CCOCC2)c2ccccc2)cc1 (centres undefined) | -106.8* | ? | ? | 8.5 | 0.4
CCC(=O)c1ccc(OCC(=O)OCC(=O)NCC2CCCO2)cc1 (centres undefined) | 2.7 | 24.1% | 10.5% | 20.3 | 19.1*
CCOC(=O)c1[nH]c2c(c1Cc1ccccc1OC)C(=O)CC(c1ccc(OC)cc1)C2 (centres undefined) | -35.0 | nt | nt | nt | nt
CCOC(=O)N1CCc2c(sc(NC(=O)c3ccc(S(=O)(=O)N4CCCC4)cc3)c2C#N)C1 | -2.6 | ? | 11.7µM* | 1.7 | 0.4
CCOc1ccc(CN2CCN(C(=O)Cc3ccccc3)CC2)cc1 | -26.4 | 6.57µM* | -0.6% | -2.6 | -2.4
COC(=O)/C=C1\S/C(=N/N=C/c2ccc(Cl)cc2)NC1=O | 2.7 | 7.8% | 14.7µM* | -4.1 | -0.7
COc1ccc(OCCN2CCN(C(=O)c3ccc(OC(F)F)c(OC)c3)CC2)cc1 | -62.8* | -18.9% | -20.1% | -5.4 | -5.5
Cc1ccc2cc(CN(Cc3ccc4c(c3)OCO4)Cc3nnnn3Cc3ccco3)c(=O)[nH]c2c1C | 10.4 | ? | 8.28µM* | 7.7 | -1.0
COc1ccc(/C=C/C(=O)CC(O)(c2ccccc2)C(F)(F)F)cc1 (centres undefined) | -100.4* | ? | 13.1µM* | -1.7 | -1.8
COc1cccc(-n2ccnc2SCC(=O)N2CCc3ccccc32)c1 | 7.7 | 88.5% | -3.0% | -4.4 | -1.4
CN1CCN(Cc2ccc3ccccc3c2)CC1 | 9.4 | 11.7µM* | ? | 8.9 | -1.7
Cc1ccc(CNC(=O)c2ccc3c(O)c(S(=O)(=O)c4ccccc4)c(=O)[nH]c3c2)cc1 | 5.7 | nt | nt | nt | nt
Cc1ccc2c(c1)-c1c(cnn1CC(=O)N1CCN(c3cc(Cl)ccc3C)CC1)CO2 | 0.9 | nt | nt | nt | nt
C[C@@H]1CN([C@@H](C)CO)C(=O)CCCn2nncc2CO[C@H]1CN(C)C(=O)OCc1ccccc1 | -21.8 | nt | nt | nt | nt
Cc1cc(NC(=O)/C=C/c2ccco2)ccc1NC(=O)c1ccccc1 | -8.1 | 33.1% | 19.2% | 52.8* | 28.6*
N#CC(=C1C=CC(=NO)C(Cl)=C1)c1ccccc1 | -98.1* | nt | nt | nt | nt
CC(C)c1ccc(-c2cc(C(=O)N3N=C(C(F)F)CC3(O)C(F)F)c3ccccc3n2)cc1 (centres undefined) | 36.1 | nt | ? | 83.3* | 22.8*
SMILES | HCMV inh | Pf growth 96h | Pf growth 48h | Shiga toxin inh | Cycloheximide cs
COc1cc(-c2nc3ccc(C)cn3c2NCc2ccccc2)ccc1-c1cccc(Cl)c1 | -15.8 | nt | nt | nt | nt
O=C(NCc1ccc(Cl)cc1)c1cccc2c1C(=O)N(CC1CCCO1)C2 (centres undefined) | -0.7 | -2.3% | -3.7% | -2.3 | -2.2
Cc1cc(C(=O)NCc2ccc(F)cc2)n(-c2ccccc2)n1 | -6.3 | 4.9% | 15.5% | 8.3 | -1.3
Cc1ccc(NC(=O)c2ccc(Cl)c(S(=O)(=O)N3CCCCCC3)c2)nc1 | -68.3* | ? | ? | nt | nt
CCOc1ccc(Nc2ncnc3ccc([N+](=O)[O-])cc23)cc1 | -68.9* | ? | ? | 13.7 | -1.9
Cc1ccc(-c2cc(C(=O)N/N=C/c3ccccc3O)n[nH]2)o1 | 26.3 | ? | 5.22µM* | 59.5* | 33.8*
Cc1ccc(-c2nnn(CC(=O)N(Cc3ccccc3)C(C(=O)NC(C)(C)C)c3ccncc3)n2)o1 (centres undefined) | -18.0 | 0.0% | ? | -5.8 | -1.8
NS(=O)(=O)c1ccc(NCc2ccccc2OCc2ccc(F)cc2)cc1 | ? | 0.0% | -9.3% | -31.3 | -6.0
CC(=C\C(=O)O)/C(=C/c1ccc(C)o1)C(=O)O | ? | ? | -4.6% | 1.6 | -1.2
O=C1c2cnccc2CN1Cc1ccccc1 | 19.1 | 3.29µM* | 40.7% | 1.9 | 8.4
CCCCC(=O)Nc1nnc(S(=O)(=O)N2CCCCCC2)s1 | -31.3 | 12.5% | 14.2% | -5.5 | 10.4
Cn1nnc2cc(NC(=O)NCc3ccc4c(c3)OCO4)ccc21 | -34.2 | -0.9% | 12.1% | 13.9 | 8.8
CCC1CN(C(=O)C2CCN(S(=O)(=O)c3c(C)noc3/C=C/c3ccc(C)cc3)CC2)c2cc(C)ccc2O1 (centres undefined) | 54.7 | nt | nt | nt | nt
CC1(C)CC2CC(C)(CN2S(=O)(=O)c2ccc(C(=O)Nc3ccc(S(=O)(=O)N4CCOCC4)cc3)cc2)C1 (centres undefined) | -90.5* | ? | 10.4µM* | -7.2 | -2.3
COC(=O)C1=C(C)NC(=O)NC1c1ccc2c(c1)OCO2 (centres undefined) | 26.7 | ? | 25.4% | -9.1 | 1.3
O=C(Cn1nnc(-c2ccccc2)n1)N/N=C/c1cc([N+](=O)[O-])c(Cl)cc1Cl | -27.4 | 31.4% | 14.2% | -1.3 | -2.4
Cc1noc(C)c1COC(=O)c1ccc(F)c(S(=O)(=O)N2CCOCC2)c1 | 9.6 | ? | ? | nt | nt
N/C(=N\OC(=O)COc1ccc([N+](=O)[O-])cc1)c1cccnc1 | ? | -29.2% | 1.1% | 14.7 | -1.7
C1CN(c2nc3nonc3nc2N2C[C@H]3CC[C@H]2C3)CCS1 | -31.5 | ? | -1.7% | -11.1 | -2.2
CCN(CCCNC(=O)CN(C)S(=O)(=O)c1ccc2c(c1)CCC(=O)N2)c1cccc(C)c1 | -4.5 | 27.7% | ? | -17.0 | -3.1
Cc1csc(=O)n1CCC(=O)OCC(=O)Nc1cccc(C#N)c1 | -21.2 | 31.5% | 12.9% | nt | nt
O=C(Nc1ncc(Cc2cccc(C(F)(F)F)c2)s1)C1CCCO1 (centres undefined) | 18.3 | 3.6% | 96.7% | 35.0* | 34.3*
Cc1ccc(N(CC(=O)Nc2cccc(Cl)c2C)S(=O)(=O)c2c(C)noc2C)cc1 | -12.8 | nt | nt | nt | nt
CCOc1ccccc1N1CC(C(=O)Nc2cc(Cl)ccc2C)CC1=O (centres undefined) | 13.0 | 21.2% | 14.6% | 5.9 | -12.6
CCOC(=O)CSc1nc(Nc2ccc3c(c2)OCO3)c2ccccc2n1 | -21.8 | 8.28µM* | 8.28µM* | -19.3 | -2.4
Cc1ccc(S(=O)(=O)NCCC2(C(C)C)CCOC(C)(C)C2)cc1 (centres undefined) | -19.5 | nt | ? | -19.2 | -1.5
CC(C)N(C(=O)CSc1nnc(CN2CCCCCC2=O)n1-c1ccccn1)C(C)C | -20.5 | nt | -4.6% | -11.4 | -0.6
CCN1CCN(C(=O)c2oc(=O)c3ccccc3c2-c2ccc(C)cc2)CC1 | -27.0 | 4.65µM* | ? | -8.4 | -5.7
